Screening data deposited in PubChem by National Center for Advancing Translational Sciences (NCATS).
NS1 function inh = qHTS Assay for Inhibitors of Influenza NS1 Protein Function | Potency, µM (series often up to 46.1 µM), without a hit: at the top dose activity, positive = more growth | hit rate 0.4% among 270,000 | AID 2326, 2010; calls by dose curve; further: actives are rising curves; nearly all actives have a fitted effect of over 50% in size
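S. cerevisiae expressing influenza A NS1, grown in glucose, washed, then diluted 1:100 into pH 6.0 -URA galactose medium with 23 nl compound. Growth recovery read as OD600; NS1-free strain serves as control.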
Tb PYK inh = qHTS of Trypanosoma Brucei Inhibitors | pyruvate kinase (Trypanosoma brucei), Q57TT1 | Potency, µM (doses to about 76.8 µM), for inactives: top-dose activity, negative = inhibition, hits mostly inhibitors | hit rate 0.12% among 410,000 | TbPYK enzyme, Kinase-Glo Plus ATP luminescence, 45 min; further: on the % scale 0 is the no-effect control and ±100 the full control effect; nearly all actives have a fitted effect of over 50% in size
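Screened from lowest to highest concentration, compounds were pinned into TbPYK/substrate mixtures, and ADP (130 uM final) was added. Plates sat at room temperature for 45 min prior to Kinase-Glo Plus detection by luminescence.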
RE007 growth inh = qHTS Assay for Inhibitors of the HIV-1 protein Vpr; S. pombe RE007 Vpr strain, BacTiter-Glo ATP luminescence, 24 h; Potency, µM (titrated, usually from 92.2 µM), without a hit: top-dose activity change, negative = less growth, hits mostly inhibitors; hit rate 0.21% among 360,000; AID 651644, 2012; active means well fitted falling curve with a large enough effect; inconclusive means small, poorly fitted or top-dose-only effect; inactive means no such curve, though single readings can be large or run the other way; further: on the % scale 0 is the no-effect control and ±100 the full control effect; nearly all actives have a fitted effect of over 50% in size
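Fission yeast strain RE007, carrying one chromosomally integrated HIV-1 vpr copy, was seeded at OD 0.01 in PMG+AL medium with 23 nL pinned compound. After 24 h at 30 °C and 99% humidity, viability was read by BacTiter-Glo luminescence.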
Giardia FBPA inh = qHTS Assay for Inhibitors of Fructose-1,6-bisphosphate Aldolase from Giardia Lamblia | Potency, µM (titrated, usually from 59.6 µM), without a hit: top-dose activity, negative = inhibition, hits mostly inhibitors | A8B2U2 | hit rate 0.71% among 290,000 | purified Giardia FBPA; further: on the % scale 0 is the no-effect control and ±100 the full control effect; nearly all actives have a fitted effect of over 55% in size
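40 nM FBPA preincubated 10 min at RT with compound (up to 57.5 uM final), then substrate plus GAPDH/TPI/NAD/arsenate coupling and diaphorase/resazurin added. Fluorescence read after 20 min at RT, 525/598 nm.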
Sm TGR inh = qHTS Assay for the Inhibitors of Schistosoma Mansoni Peroxiredoxins. purified TGR, DTNB reduction, TNB absorbance 405 nm. Potency, µM (titrated, usually from 114 µM), for the others: at the highest dose activity change, negative = inhibition, usual class: inhibitors. hit rate 3% among 360,000; further: on the % scale 0 is the no-effect control and ±100 the full control effect; nearly all actives have a fitted effect of over 60% in size
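First, TGR (20 nM dispensed) and NADPH were mixed with compound. Second, a 15 min room-temperature incubation followed. Third, further NADPH and then DTNB were added to start the reaction. Finally, TNB absorbance was monitored kinetically.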
LmPK inhibitor = qHTS Assay for Inhibitors of Leishmania Mexicana Pyruvate Kinase (LmPK). Q27686. purified LmPK, Kinase-Glo ATP luminescence, 1 h. Potency, µM (top dose mostly 57.5 µM), without a hit: top-dose activity change, negative = inhibition, most hits filed as inhibitors. hit rate 0.37% among 290,000. AID 1721, 2009; further: on the % scale 0 is the no-effect control and ±100 the full control effect
Target sequence (Q27686 whole entry, looked up): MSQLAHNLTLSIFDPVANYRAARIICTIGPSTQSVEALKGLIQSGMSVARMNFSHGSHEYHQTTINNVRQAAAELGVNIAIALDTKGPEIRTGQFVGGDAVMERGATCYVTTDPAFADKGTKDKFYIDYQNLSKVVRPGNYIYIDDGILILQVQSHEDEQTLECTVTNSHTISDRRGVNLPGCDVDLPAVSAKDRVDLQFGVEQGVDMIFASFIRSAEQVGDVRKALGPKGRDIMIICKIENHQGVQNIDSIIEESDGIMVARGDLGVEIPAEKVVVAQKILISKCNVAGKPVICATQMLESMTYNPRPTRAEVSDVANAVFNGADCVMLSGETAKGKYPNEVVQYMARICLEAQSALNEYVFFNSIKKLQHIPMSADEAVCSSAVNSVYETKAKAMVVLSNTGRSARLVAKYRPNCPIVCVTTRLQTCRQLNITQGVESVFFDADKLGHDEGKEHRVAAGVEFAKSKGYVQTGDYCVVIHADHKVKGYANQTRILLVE
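Purified LmPK (0.1 nM) converted ADP (0.1 mM) to ATP with PEP (0.5 mM) in imidazole buffer pH 7.2 with KCl and MgCl2, 1 h at room temperature. ATP was read by Kinase-Glo luminescence; data normalized to uninhibited and no-enzyme controls.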
The depositor's hits bear a star; [ ] = dose if it differs, or a comment. Compounds with a hit are over-represented: about 3.5% of the library has one in this group of screens. Unless noted, the call rests on the fitted dose curve; in most records, active means well fitted curve in the direction sought with a large enough effect; inconclusive means small, poorly fitted or top-dose-only effect, or another doubt; inactive means no such curve, though single readings can be large; an effect the other way counts as inactive or inconclusive. Potency means the concentration at half of the fitted maximal effect.

For COc1ccc(-n2c(SCC(=O)Nc3cccc(C)c3C)nc3c([nH]c4ccccc43)c2=O)cc1 the results were Tb PYK inh 1% and Sm TGR inh 3%.
For CCCn1c(SCc2nc(-c3ccc(OC)c(OC)c3)no2)nnc1-c1ccccc1 the results were Tb PYK inh 1% and Sm TGR inh 5%.
Screening Cc1ccc(N2CC(NC(=O)c3ccc(S(=O)(=O)N4CCCC4)cc3)CC2=O)cc1 (stereo not drawn) returned Tb PYK inh -3% and Sm TGR inh 5%.
`Cc1cccc(NC(=O)CSc2nc(C3CCCC3)nc3c2c(=O)n(C)c(=O)n3C)c1C` gave Tb PYK inh 3% and Sm TGR inh 12%.
For c1ccc(C(c2ccccc2)N2CCN(Cc3nc(-c4cnccn4)no3)CC2)cc1 the results were NS1 function inh 1%, Tb PYK inh 1%, RE007 growth inh -4%, Giardia FBPA inh 4%, Sm TGR inh 25µM* and LmPK inhibitor 6%.
Screening Oc1c(Cl)cccc1Cc1cc(Cl)cc(Cl)c1O returned Tb PYK inh -8% and RE007 growth inh 35µM*.
`CCOC(=O)N1CCN(C2CC(=O)N(c3ccccc3)C2=O)CC1` (stereo not drawn) gave NS1 function inh 3%, Tb PYK inh 3%, RE007 growth inh -15%, Giardia FBPA inh 3%, Sm TGR inh 0% and LmPK inhibitor -5%.
`CC(NC(=O)c1noc2c1CCCC2)c1ccccc1` (stereo not drawn) gave NS1 function inh -3%, Tb PYK inh -6%, RE007 growth inh 35µM*, Giardia FBPA inh 3%, Sm TGR inh 7% and LmPK inhibitor -4%.
Screening CC(C)c1nc2sc3c(SCC(=O)NCc4ccco4)ncnc3c2c2c1CCC2 returned NS1 function inh 6%, Tb PYK inh -10%, RE007 growth inh 0%, Giardia FBPA inh -17%, Sm TGR inh 25µM* and LmPK inhibitor 1%.
CC(=O)Nc1ccc(S(=O)(=O)N2CCC(n3c(C)nc4cccnc43)CC2)cc1 was read as Tb PYK inh 2% and Sm TGR inh -6%.
`COc1ccccc1CNC(=O)C1CCN(S(=O)(=O)c2ccc3c(c2)CCCN3C(C)=O)CC1` gave Tb PYK inh -2% and Sm TGR inh 10%.
`O=c1[nH]c2cc3c(cc2cc1CN(Cc1cccs1)Cc1nnnn1Cc1ccco1)OCCO3` gave NS1 function inh 14%, Tb PYK inh -2%, RE007 growth inh 0%, Giardia FBPA inh inconclusive, Sm TGR inh 11µM* and LmPK inhibitor 16%.
For O=C(C1CCCO1)N1CCN(Cc2c(O)ccc3ccccc23)CC1 (stereo not drawn) the results were NS1 function inh 11%, Tb PYK inh 0%, RE007 growth inh -14%, Giardia FBPA inh inconclusive, Sm TGR inh 0.5µM* and LmPK inhibitor 3%.
For Nc1nonc1-c1nc2ccccc2n1CC(=O)N/N=C/c1ccc(-c2cccc(C(=O)O)c2)o1 the results were Tb PYK inh -18%, RE007 growth inh -2%, Giardia FBPA inh -14%, Sm TGR inh 50µM* and LmPK inhibitor 1%.
Cc1[nH]c2ccccc2c1C(Nc1nccs1)c1ccncc1 (stereo not drawn) was read as NS1 function inh 0%, Tb PYK inh 7%, RE007 growth inh 15%, Giardia FBPA inh 0%, Sm TGR inh 40µM* and LmPK inhibitor 5%.
`CCN(c1ncnc2c1c(-c1ccccc1)cn2-c1ccccc1)C1CCCCC1` gave Tb PYK inh -3% and Sm TGR inh 10%.
For Cc1cc(C(=O)Nc2ccccc2C)c2ccccc2n1 the results were NS1 function inh -1%, Tb PYK inh 1%, RE007 growth inh 4%, Giardia FBPA inh 16%, Sm TGR inh 1% and LmPK inhibitor 9%.
`CCc1ccc(NC(=O)CC2C(=O)OCCN2CC)cc1` (stereo not drawn) gave Tb PYK inh -7% and Sm TGR inh 14µM*.
Cc1ccc(S(=O)(=O)c2[nH]c(-c3ccccc3)nc2SCC(N)=O)cc1 was read as Tb PYK inh -4% and Sm TGR inh -13%.
`Cc1nc(NC(=O)COC(=O)C(NC(=O)c2ccco2)C(C)C)c(Cl)cc1Cl` (stereo not drawn) gave NS1 function inh -7%, Tb PYK inh -6%, RE007 growth inh -10%, Giardia FBPA inh 7%, Sm TGR inh 32µM* and LmPK inhibitor 10%.
`COc1ccc(N2CCN(C(=O)c3cc(S(=O)(=O)N4CCC(C)CC4)cn3C)CC2)cc1` gave Tb PYK inh 2% and Sm TGR inh -4%.
`O=C(CCS(=O)(=O)c1ccccc1)Nc1ccc2c(c1)OCO2` gave NS1 function inh 4%, Tb PYK inh 2%, RE007 growth inh 1%, Giardia FBPA inh 0%, Sm TGR inh 20µM* and LmPK inhibitor -3%.
For CCOC(=O)N1C(=O)[C@@](c2ccc(Cl)cc2)(C(C)C)N1C(=O)OCC the results were NS1 function inh -139%, Tb PYK inh 5%, RE007 growth inh 3%, Giardia FBPA inh -8%, Sm TGR inh 11µM* and LmPK inhibitor 0%.
Screening O=S(=O)(c1ccc(N2CCOCC2)c(Cl)c1)N1CCOCC1 returned NS1 function inh -2%, Tb PYK inh 5%, RE007 growth inh 7%, Giardia FBPA inh -1%, Sm TGR inh -2% and LmPK inhibitor 2%.
`CCOC(=O)c1cccc(NC(=O)C2COc3ccc(OC)cc3C2)c1` (stereo not drawn) gave Tb PYK inh 4% and Sm TGR inh 1%.
O=C(/C=C/c1ccccc1)N(Cc1ccc(Cl)cc1)C1CCS(=O)(=O)C1 (stereo not drawn) was read as NS1 function inh -6%, Tb PYK inh -3%, RE007 growth inh 4%, Giardia FBPA inh -1%, Sm TGR inh 0% and LmPK inhibitor -3%.
`CC(C)(C)c1ccc(C(=O)Cn2cnnc2C#N)cc1` gave NS1 function inh 14%, Tb PYK inh -1%, RE007 growth inh 8%, Giardia FBPA inh 0%, Sm TGR inh -21% and LmPK inhibitor 2%.
For O=C(CSc1ncnc2sc3c(c12)CCCCC3)NCc1ccco1 the results were NS1 function inh -7%, Tb PYK inh -1%, RE007 growth inh -3%, Giardia FBPA inh 12%, Sm TGR inh 32µM* and LmPK inhibitor 5%.
`O=C(Nc1nnc(SCc2ccc(Cl)cc2)s1)c1ccco1` gave NS1 function inh -19%, Tb PYK inh inconclusive, RE007 growth inh -28%, Giardia FBPA inh 15%, Sm TGR inh 2% and LmPK inhibitor 4%.
